Data published in PubChem BioAssay AID1159580 (chemical genetic matrix, 2015).
About 2,000 (36%) of roughly 5,500 compounds were called active. Roughly 18% stayed inconclusive and do not appear here. Rule as the data show it: active = normalized growth mostly below about 0.91 (no sharp cut-off); inconclusive = no clear call, values can overlap the other calls; inactive = mostly above about 0.92. The list shows a part of the results.

Assay: chemical genetic growth profiling, strain panel (AID 1159580);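 also: tested at 20 µM; growth read once vehicle control cultures reached saturation at 30 °C; 1 = growth at the plate median or of vehicle wells; lower values mean less growth of the strain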
Details: growth OD

Measured: normalized growth

O=S1OCC2C(CO1)C1(Cl)C(Cl)=C(Cl)C2(Cl)C1(Cl)Cl (centres undefined)
inactive: S. cerevisiae deletion strains, locus YJR043C, strain POL32, hits give low values 0.96 | S. cerevisiae deletion strains, locus YJR075W, strain HOC1, hits give low values 0.986 | S. cerevisiae deletion strains, locus YKL009W, strain mrt4, hits give low values 0.947 | S. cerevisiae deletion strains, locus YKL068W, hits give low values 0.964 | S. cerevisiae deletion strains, locus YKL085W, strain MDH1 (second series), hits give low values 0.982 | S. cerevisiae deletion strains, locus YKL085W, strain MDH1, hits give low values 0.982 | S. cerevisiae deletion strains, locus YKL160W, strain elf1, hits give low values 0.953 | S. cerevisiae deletion strains, locus YKL190W, strain CNB1, hits give low values 1 | S. cerevisiae deletion strains, locus YKR001C, strain vps1, hits give low values 0.975 | S. cerevisiae deletion strains, locus YKR026C, strain gcn3, hits give low values 0.987 | S. cerevisiae deletion strains, locus YKR091W, strain srl3, hits give low values 0.991 | S. cerevisiae deletion strains, locus YLL001W, strain dnm1, hits give low values 0.99 | S. cerevisiae deletion strains, locus YLL026W, hits give low values 1 | S. cerevisiae deletion strains, locus YLL041C, strain sdh2, hits give low values 0.992 | S. cerevisiae deletion strains, locus YLR027C, strain aat2, hits give low values 0.961 | S. cerevisiae deletion strains, locus YLR039C, strain RIC1, hits give low values 1.06 | S. cerevisiae deletion strains, locus YLR058C, strain SHM2, hits give low values 0.979 | S. cerevisiae deletion strains, locus YLR102C, strain apc9, hits give low values 0.973 | S. cerevisiae deletion strains, locus YLR221C, strain rsa3, hits give low values 0.931 | S. cerevisiae deletion strains, locus YLR258W, strain gsy2, hits give low values 0.973 | S. cerevisiae deletion strains, locus YLR262C, strain YPT6 (second series), hits give low values 1.06 | S. cerevisiae deletion strains, locus YLR262C, strain YPT6, hits give low values 1.05 | S. cerevisiae deletion strains, locus YLR268W, strain sec22, hits give low values 0.97 | S. cerevisiae deletion strains, locus YLR320W, strain mms22, hits give low values 0.961 | S. cerevisiae deletion strains, locus YLR330W, strain CHS5, hits give low values 0.984 | S. cerevisiae deletion strains, locus YLR342W, strain FKS1 (second series), hits give low values 0.872 | S. cerevisiae deletion strains, locus YLR342W, strain FKS1, hits give low values 0.991 | S. cerevisiae deletion strains, locus YLR357W, strain rsc2, hits give low values 0.996 | S. cerevisiae deletion strains, locus YLR370C, strain arc18, hits give low values 0.997 | S. cerevisiae deletion strains, locus YLR371W, strain rom2, hits give low values 0.949 | S. cerevisiae deletion strains, locus YLR384C, strain iki3, hits give low values 1 | S. cerevisiae deletion strains, locus YLR418C, strain cdc73, hits give low values 0.946 | S. cerevisiae deletion strains, locus YML016C, strain PPZ1, hits give low values 0.991 | S. cerevisiae deletion strains, locus YML032C, strain rad52, hits give low values 0.974 | S. cerevisiae deletion strains, locus YML120C, strain ndi1, hits give low values 0.983 | S. cerevisiae deletion strains, locus YML124C, strain tub3, hits give low values 0.976 | S. cerevisiae deletion strains, locus YMR058W, strain fet3, hits give low values 0.976 | S. cerevisiae deletion strains, locus YMR078C, strain ctf18, hits give low values 0.977 | S. cerevisiae deletion strains, locus YMR125W, strain sto1, hits give low values 0.998 | S. cerevisiae deletion strains, locus YMR129W, hits give low values 0.992 | S. cerevisiae deletion strains, locus YMR205C, strain PFK2, hits give low values 0.91 | S. cerevisiae deletion strains, locus YMR223W, strain ubp8, hits give low values 0.955 | S. cerevisiae deletion strains, locus YMR231W, strain pep5, hits give low values 0.97 | S. cerevisiae deletion strains, locus YMR263W, strain SAP30, hits give low values 0.946 | S. cerevisiae deletion strains, locus YMR307W, strain GAS1, hits give low values 0.978 | S. cerevisiae deletion strains, locus YNL067W, strain RPL9B, hits give low values 0.981 | S. cerevisiae deletion strains, locus YNL071W, strain lat1, hits give low values 0.966 | S. cerevisiae deletion strains, locus YNL128W, strain TEP1, hits give low values 0.975 | S. cerevisiae deletion strains, locus YNL153C, strain GIM3, hits give low values 0.987 | S. cerevisiae deletion strains, locus YNL209W, strain ssb2, hits give low values 0.991 | S. cerevisiae deletion strains, locus YNL233W, strain BNI4, hits give low values 1 | S. cerevisiae deletion strains, locus YNL248C, strain rpa49, hits give low values 0.992 | S. cerevisiae deletion strains, locus YNL250W, strain rad50, hits give low values 0.957 | S. cerevisiae deletion strains, locus YNL271C, strain bni1, hits give low values 0.971 | S. cerevisiae deletion strains, locus YNL298W, strain CLA4, hits give low values 0.946 | S. cerevisiae deletion strains, locus YNL322C, strain KRE1 (second series), hits give low values 0.986 | S. cerevisiae deletion strains, locus YNL322C, strain KRE1, hits give low values 0.978 | S. cerevisiae deletion strains, locus YNR049C, strain mso1, hits give low values 0.997 | S. cerevisiae deletion strains, locus YNR052C, strain pop2, hits give low values 0.968 | S. cerevisiae deletion strains, locus YOL006C, strain TOP1, hits give low values 0.822 | S. cerevisiae deletion strains, locus YOL012C, strain htz1 0.777 | S. cerevisiae deletion strains, locus YOL147C, strain pex11, hits give low values 0.991 | S. cerevisiae deletion strains, locus YOR001W, strain rrp6, hits give low values 0.978 | S. cerevisiae deletion strains, locus YOR061W, strain CKA2, hits give low values 0.987 | S. cerevisiae deletion strains, locus YOR069W, strain VPS5, hits give low values 0.979 | S. cerevisiae deletion strains, locus YOR070C, strain gyp1, hits give low values 0.979 | S. cerevisiae deletion strains, locus YOR080W, strain dia2, hits give low values 0.991 | S. cerevisiae deletion strains, locus YOR083W, strain WHI5, hits give low values 0.942 | S. cerevisiae deletion strains, locus YOR106W, strain vam3, hits give low values 0.884 | S. cerevisiae deletion strains, locus YOR136W, strain idh2, hits give low values 0.98 | S. cerevisiae deletion strains, locus YOR144C, strain elg1, hits give low values 0.984 | S. cerevisiae deletion strains, locus YOR184W, strain ser1, hits give low values 0.887 | S. cerevisiae deletion strains, locus YOR265W, strain rbl2, hits give low values 0.993 | S. cerevisiae deletion strains, locus YOR290C, strain snf2, hits give low values 0.937 | S. cerevisiae deletion strains, locus YOR316C, strain cot1, hits give low values 0.975 | S. cerevisiae deletion strains, locus YPL051W, strain arl3, hits give low values 0.988 | S. cerevisiae deletion strains, locus YPL055C, strain LGE1, hits give low values 0.974 | S. cerevisiae deletion strains, locus YPL078C, strain atp4, hits give low values 0.987 | S. cerevisiae deletion strains, locus YPL106C, strain sse1, hits give low values 0.993 | S. cerevisiae deletion strains, locus YPL240C, strain hsp82, hits give low values 0.991 | S. cerevisiae deletion strains, locus YPL241C, strain CIN2, hits give low values 0.985 | S. cerevisiae deletion strains, locus YPR119W, strain clb2, hits give low values 0.976 | S. cerevisiae deletion strains, locus YPR141C, strain kar3, hits give low values 0.98 | S. cerevisiae deletion strains, locus YPR163C, strain tif3, hits give low values 0.978 | S. cerevisiae deletion strains, locus YPR167C, strain met16, hits give low values 0.971 | S. cerevisiae deletion strains, strain wtn01, hits give low values 0.954 | S. cerevisiae strains, strain wild type, hits give low values 0.987
active: S. cerevisiae deletion strains, locus YNL307C, strain MCK1, hits give low values 0.885 | S. cerevisiae deletion strains, locus YOR270C, strain vph1, hits give low values 0.633
